According to PubChem BioAssay AID493240 (Broad Institute, 2011):
About 270 (21%) of roughly 1,300 compounds were called active. The rule behind the calls is not given here. The list is a sample of the results. A call without a number means that no potency is given here. Potency and affinity values are given separately.

test: cytotoxicity in parental SK-MEL-5 melanoma cells – cell-based, CellTiter-Glo, cherry-picked, set 3, orthogonal assay for MITF inhibitor project, dose response (AID 493240); settings: SK-MEL-5 viability, ATP luminescence (CellTiter-Glo), 24 h; series mostly up to 35 µM

Structure (SMILES) | outcome
COc1ccc(C(=O)NCCSc2ccccc2C)cc1 | inactive
CCOc1ccc(NC(=O)c2ccccn2)cc1 | inactive
CC(C)N=C(NS(=O)(=O)c1ccccc1)C(Cl)(Cl)Cl | inactive
O=C(Cn1cnc2ccccc2c1=O)Nc1ccc2c(c1)OCCO2 | inactive
Cc1nn(C)cc1/C=C/C(=O)c1cccs1 | inactive
Cc1ccn2c(Nc3ccccc3)c(-c3ccccn3)nc2c1 | inactive
O=[N+]([O-])c1cc(C(F)(F)F)ccc1NCCc1ccccn1 | inactive
COc1ccc(COC(=O)c2n[nH]c3ccccc23)cc1F | inactive
Cc1cc(Br)ccc1OCc1nc(-c2cccnc2)no1 | inactive
O=C(NC1CCCCCC1)c1cc2ccccc2oc1=O | inactive
CCOC(=O)c1cc([N+](=O)[O-])c([N+](=O)[O-])cc1NC(C)=O | inactive
N/C(CS(=O)(=O)c1ccccn1)=N\OC(=O)c1ccccc1Cl | inactive
N/C(=N\OC(=O)c1ccccc1)c1ccccn1 | inactive
O=C(Nc1ccc2c(c1)OCCO2)c1ccoc1 | inactive
COc1ccccc1NC(=O)c1cnc(SCC(=O)NCC2CCCO2)n(C)c1=O (configuration not stated) | inactive
COc1ccc(Cn2c(-c3ccc(C)cc3)c[n+]3ccccc23)cc1 | inactive
COc1ccc2oc(=O)c(C(=O)Nc3ccccc3C)cc2c1 | inactive
CCC[n+]1c(C)sc2c3c(ccc21)CCCC3 | inactive
O=C(Nc1ccccc1)C1Cc2ccccc2CN1C(=O)c1ccco1 (configuration not stated) | inactive
Cc1ccc(OCCNCc2ccccc2)c(C)c1 | inactive
Cc1cc(Cl)ccc1NC(=O)c1ccc2c(c1)OCO2 | inactive
CN(C)c1ccc(/C=C(\C#N)c2ccccn2)cc1 | inactive
O=C1NC2c3c(I)sc(I)c3C(=O)C2O1 (configuration not stated) | inactive

Structure (SMILES) | outcome
C/C(=N\Nc1cc(N2CCOCC2)ncn1)c1ccccc1 | inactive
O=C(Nc1ccccc1N1CCN(C(=O)c2ccccc2)CC1)c1ccc([N+](=O)[O-])o1 | inactive
COc1ccccc1N1CCN(/N=C/c2cccc(Cl)c2)CC1 | inactive
O=C(CS(=O)c1ccc(C(F)(F)F)cc1[N+](=O)[O-])Oc1ccccc1 (configuration not stated) | inactive
O=C(/C=C\c1ccccc1)NCC(=O)N/N=C/c1ccc(O)cc1O | inactive
CCOC(=O)/C=c1/s/c(=C/c2ccc3cc(OC)ccc3c2)c(=O)n1CC(=O)NCC1CCCO1 (configuration not stated) | inactive
CC(C)(C)C(=O)/C(=C/c1ccncc1)n1cncn1 | inactive
c1ccc(OCc2nn3c(-c4ccccn4)nnc3s2)cc1 | inactive
O=C(N/N=C/c1ccccc1Cl)c1n[nH]c2c1CCCC2 | inactive
N#Cc1cnn2cc(CCN3CCOCC3)c(-c3ccc(F)cc3)nc12 | inactive
CCCCC(=O)N/C(N)=N/c1nc2ccccc2o1 | inactive
C=CCn1cccc(C(=O)Nc2ccc(C)c(Cl)c2)c1=O | inactive
N#C/C(C(=O)c1ccccc1)=C1/CCCCCN1 | inactive
Cc1ccc2cc(NC(=O)Cc3ccccc3)ccc2n1 | inactive
COc1cccc(/C=C2/Sc3ccc(C(=O)NCCN4CCCC4)cc3NC2=O)c1 | inactive
COc1ccc(/C=C2\Sc3ccc(C(=O)NCCN4CCCCCC4)cc3N(C)C2=O)cc1 | inactive
CCN1CCN(CCCNC(=O)c2ccc3c(Cl)c4c(nc3c2)CCCC4)CC1 | inactive
Cc1cccc(/C=C2/Sc3ccc(C(=O)NCCN4CCCC4)cc3NC2=O)c1 | inactive
CCN1CCCC1CNC(=O)c1ccc2c(c1)NC(=O)/C(=C\c1ccc(OC)c(OC)c1)S2 (configuration not stated) | inactive
CC1(C)CC(=O)c2cnc(N3CCc4ccccc43)nc2C1 | inactive
CC1=C/C(=N\NC(=S)Nc2cccnc2)CC(C)(C)C1 | inactive
CC(C)(C)NC(=O)CCN(/N=C/c1ccc([N+](=O)[O-])o1)C1=NS(=O)(=O)c2ccccc21 | inactive
O=C1CCC2S/C(=C/Nc3ccc(C(F)(F)F)cc3)C(=O)N12 (configuration not stated) | inactive

Structure (SMILES) | outcome
Nc1nc2n[nH]nc2c(=O)[nH]1 | inactive
CN1CCN(c2ccc(NC(=S)NC(=O)c3cccc4ccccc34)cc2)CC1 | inactive
CCOc1ccc(-n2c(O)c(/C=N/Nc3nc(C)cc(C)n3)c3ccccc3c2=O)cc1 | inactive
O=C1N=C(N2CCOCC2)S/C1=C\C=C/c1ccccc1 | inactive
O=C(c1ccc(F)cc1)N1CCC(c2ccccc2)C1 (configuration not stated) | inactive
COc1ccc2c(c1OC)C(=O)N(c1ccc(C)cc1)C2 | inactive
Cn1cc([N+](=O)[O-])c(C(=O)Nc2cc(Oc3ccccc3)cc([N+](=O)[O-])c2)n1 | inactive
Cc1cnc(NC(=O)c2nn(C)cc2[N+](=O)[O-])s1 | inactive
Cc1ccc(-n2nnnc2CNC(=O)c2ccc([N+](=O)[O-])o2)cc1C | inactive
CCc1cc(C=NC2CCCCC2)c(O)s1 | inactive
Cc1ccc(-n2[nH]c(=O)c(-c3ccccn3)c2C)cc1 | inactive
O=C(CSc1nc2ccccc2[nH]1)c1ccc2c(c1)OCO2 | inactive
O=C(Nc1ccc(Br)cc1)c1ccc2c(c1)OCO2 | inactive
CCc1ccc(-c2cc(C(=O)Nn3cnnc3)c3ccccc3n2)cc1 | inactive
CCc1ccccc1NC(=O)CN(C)C(=O)Cn1ncc(Cl)c(Cl)c1=O | inactive
CCOC(=O)c1[nH]cnc1N=Nc1c(O)ccc2ccccc12 | inactive
O=[N+]([O-])c1ccc(/C=N/N=C/c2ccc([N+](=O)[O-])o2)o1 | inactive
O=C(N/N=C/c1ccc([N+](=O)[O-])o1)c1ccccc1-n1cccc1 | inactive
O=C(N/N=C/c1ccc([N+](=O)[O-])o1)c1sc2ccccc2c1Cl | inactive
O=C(Cn1ncc(Cl)c(Cl)c1=O)N1CCOCC1 | inactive
O=[N+]([O-])c1ccc(/C=N/Nc2ccnc3cc(Cl)ccc23)o1 | inactive
COc1cc(OC)cc(C(=O)Nc2ccc3c(c2)OCCO3)c1 | inactive
COc1cccc(NC(=O)Nc2cccc(C(=O)O)c2)c1 | inactive

Structure (SMILES) | outcome
C/C(=N/N=C(/C)c1cccs1)c1cccs1 | inactive
O=C(Nc1nc(-c2ccccn2)cs1)c1ccccc1-n1cnnn1 | inactive
COc1ccc(Br)cc1C(C[N+](=O)[O-])c1c(N)n(C)c(=O)n(C)c1=O (configuration not stated) | inactive
O=C(CCC1CCCN(C(=O)c2cc3ccccc3o2)C1)NCc1ccc(F)c(F)c1 (configuration not stated) | inactive
CCOC(=O)c1sc(NC(=O)Nc2ccc(Cl)cc2)nc1C | inactive
O=C(NC1CCCCC1)c1cc2cc(Br)ccc2o1 | inactive
C=CCOc1ccc(/C=C/C(C)=N\O)cc1 | inactive
Cc1cc(C)c(C#N)c(SCc2nnc(-c3ccccc3)o2)n1 | inactive
COc1ccc2nc(C)cc(SCC(=O)N/N=C/c3ccc(O)cc3O)c2c1 | inactive
O=C(CNC(=O)c1ccc(Br)cc1)c1ccccc1 | inactive
Nc1ccc(Oc2cccc(Oc3ccc(N)cc3)c2)cc1 | inactive
O=C(Nc1cc(-c2nc3ncccc3o2)ccc1Cl)c1ccc([N+](=O)[O-])o1 | inactive
COc1ccc(C[C@H]2CN3C(=NC[C@@H]3C(C)C)N2CCNC(=O)c2ccc(C)c(Br)c2)cc1 | inactive
CCOc1ccc(C(=O)Nc2cccc(C(=O)O)c2C)cc1Cl | inactive
COc1cccc(C(=O)Oc2c(CN3CCOCC3)cc(Cl)c3cccnc23)c1 | inactive
Cc1onc(-c2ccccc2)c1C(=O)N/N=C/c1ccc([N+](=O)[O-])s1 | inactive
CCOc1ccc(NC(=O)CCC(=O)N/N=C/c2ccc([N+](=O)[O-])s2)cc1 | inactive
Cc1ccccc1C(=O)N/N=C/c1ccc([N+](=O)[O-])s1 | inactive
O=C(N/N=C/c1ccc([N+](=O)[O-])s1)c1cccc(Br)c1 | inactive
O=C(N/N=C/c1ccc([N+](=O)[O-])s1)c1ccccc1Br | inactive
O=C(N/N=C/c1ccc([N+](=O)[O-])s1)c1ccccc1 | inactive
O=C(CNC(=O)c1cccc(F)c1)N/N=C/c1ccc([N+](=O)[O-])s1 | inactive
CC(=O)c1ccc(S(=O)(=O)N2CCN(C(=O)/C=C/c3ccc4ccccc4n3)CC2)cc1 | inactive

Structure (SMILES) | outcome
CN(C)c1ccc(/C=N/N2CCN(c3ccccn3)CC2)cc1 | inactive
CC(=O)Nc1nc(C)c(-c2csc(Nc3cccc(C(C)=O)c3)n2)s1 | inactive
O=C(O)c1ccccc1C(=O)Nc1ccc(Oc2cccc3ccccc23)cc1 | inactive
O=C(Nc1ccc(N2CCOCC2)c(Cl)c1)c1cccc(F)c1 | inactive
O=C(Cc1ccccc1)NCC(=O)N/N=C/c1ccc([N+](=O)[O-])s1 | inactive
O=C(CNC(=O)c1ccccc1)N/N=C/c1ccc([N+](=O)[O-])s1 | inactive
CCCN1C(=O)c2ccc(C(=O)Nc3cc(C)ccc3O)cc2C1=O | inactive
Cc1cc(C)c2c(N)c(C(=O)N/N=C/c3ccccc3)sc2n1 | inactive
Cc1c(Cl)c([N+](=O)[O-])nn1Cc1ccc(C(=O)N/N=C\c2cc(Cl)ccc2O)o1 | inactive
O=C(CCl)Nc1cccc(S(=O)(=O)NC2=NCCCCC2)c1 | inactive
O=C(CSc1nnnn1-c1ccc(O)cc1)Nc1cccc(S(=O)(=O)N2CCCC2)c1 | inactive
COc1ccc(NS(=O)(=O)c2cc(NC(=O)CNC(=O)c3cccc(OC)c3)ccc2C)cc1 | inactive
O=C(Nc1cccc(S(=O)(=O)N2CCCCC2)c1)c1ccc([N+](=O)[O-])o1 | inactive
O=C(N/N=C\c1cc(Cl)ccc1O)c1ccc(S(=O)(=O)N2CCCCC2)cc1 | inactive
O=C(Nc1ccc(S(=O)(=O)N2CCCCCC2)cc1)c1[nH]ncc1[N+](=O)[O-] | inactive
Cc1cccc(NC(=O)Cc2ccc(Br)cc2)n1 | inactive
Cc1ccc(Nc2nnc(-c3ccccc3N)o2)cc1C | inactive
COc1ccc(NC(=O)C2COc3ccccc3O2)cc1 (configuration not stated) | inactive
Cn1nnnc1Sc1ncnc2scc(-c3cccs3)c12 | inactive
Cc1csc(NC(=O)Cc2c(F)cccc2Cl)n1 | inactive
